Test results taken from the supplement of paper PMC8007513.
Counter-ions that a name gives are not always drawn. ± gives the standard error. About 130 (10%) of roughly 1,300 compounds showed an effect of 50% or more. For the sample, strong results were picked, then their nearest neighbours and some compounds at random.

Test system: Trichoderma virens ATCC 9645
Assay: growth yield (OD600) with compound + IPBC relative to untreated control; higher = less growth inhibition
Settings: compound concentration: 100 uM, IPBC concentration: 200 ng/ml
Outline: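 Trichoderma virens ATCC 9645 spores, from potato dextrose agar plates grown for 7 days, were brought to 15,000 spores ml^−1 in potato dextrose broth and dispensed as 100 μl aliquots into 96-well plates. Each aliquot received library compounds at 100 μM final, with or without a biocide at 200 ng ml^−1, before growth at 30 °C and OD600 readings on a BioTek EL800 at 40 h and 72 h. Growth is expressed relative to the control containing neither agent and represents means of duplicate screens.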

Row | SMILES | growth yield (40 h) [%] | growth yield (72 h) [%]
1 | O=c1n(CCCN2CCN(c3cccc(Cl)c3)CC2)nc2ccccn12 [Trazodone hydrochloride] + CCCCNC(=O)OCC#CI [3-iodo-2-propynyl butylcarbamate (IPBC)] | 51 ± 1.1 | 86.1 ± 0.94
2 | c1ccc2[nH]c(-c3cscn3)nc2c1 [Tiabendazole] + CCCCNC(=O)OCC#CI [3-iodo-2-propynyl butylcarbamate (IPBC)] | 4.7652 ± 1.4e-15 | 3.3561 ± 1.3e-15
3 | CCCCC[C@H](O)/C=C/[C@H]1[C@H](O)CC(=O)[C@@H]1CCCCCCC(=O)O [Alprostadil] + CCCCNC(=O)OCC#CI [3-iodo-2-propynyl butylcarbamate (IPBC)] | 108 ± 3.3 | 107 ± 2.8
4 | N[C@@H]1CONC1=O [D-cycloserine] + CCCCNC(=O)OCC#CI [3-iodo-2-propynyl butylcarbamate (IPBC)] | 86.2 ± 1.1 | 90.3 ± 1.8
5 | O=C1CCC(N2C(=O)c3ccccc3C2=O)C(=O)N1 (configuration not stated) [Thalidomide] + CCCCNC(=O)OCC#CI [3-iodo-2-propynyl butylcarbamate (IPBC)] | 95.3 ± 3.2 | 101 ± 4.4
6 | CC(C)(C)NCC(O)COc1cccc2c1CC(O)C(O)C2 (configuration not stated) [Nadolol] + CCCCNC(=O)OCC#CI [3-iodo-2-propynyl butylcarbamate (IPBC)] | 102 ± 19 | 100 ± 10
7 | CN(C)CCCN1c2ccccc2CCc2ccc(Cl)cc21 [Clomipramine hydrochloride] + CCCCNC(=O)OCC#CI [3-iodo-2-propynyl butylcarbamate (IPBC)] | 59.6 ± 1.4 | 93.2 ± 2
8 | COc1ccc2[nH]cc(CCNC(C)=O)c2c1 [Melatonin] + CCCCNC(=O)OCC#CI [3-iodo-2-propynyl butylcarbamate (IPBC)] | 82.9 ± 4.1 | 92.3 ± 4
9 | O=C1NCN(c2ccccc2)C12CCN(CCCC(c1ccc(F)cc1)c1ccc(F)cc1)CC2 [Fluspirilen] + CCCCNC(=O)OCC#CI [3-iodo-2-propynyl butylcarbamate (IPBC)] | 99.4 ± 6.3 | 118 ± 4.2
10 | C[C@]12CCC(=O)C(O)=C1CC[C@@H]1[C@@H]2CC[C@]2(C)C(=O)CC[C@@H]12 [Formestane] + CCCCNC(=O)OCC#CI [3-iodo-2-propynyl butylcarbamate (IPBC)] | 71.5 ± 3.8 | 91.2 ± 1.1
11 | OCCN1CCN(CCCN2c3ccccc3C=Cc3ccccc32)CC1 [Opipramol dihydrochloride] + CCCCNC(=O)OCC#CI [3-iodo-2-propynyl butylcarbamate (IPBC)] | 69.57 ± 0.64 | 92.4 ± 3
12 | CNCC(O)c1ccc(OC(=O)C(C)(C)C)c(OC(=O)C(C)(C)C)c1 (configuration not stated) [Dipivefrin hydrochloride] + CCCCNC(=O)OCC#CI [3-iodo-2-propynyl butylcarbamate (IPBC)] | 79.4 ± 1.3 | 88.83 ± 0.1
13 | CC(CN(C)C)CN1c2ccccc2Sc2ccccc21 (configuration not stated) [Trimeprazine tartrate] + CCCCNC(=O)OCC#CI [3-iodo-2-propynyl butylcarbamate (IPBC)] | 71.5 ± 3.8 | 92 ± 3.9
14 | Cc1cccc(C)c1NC(=O)CN1CCN(CCCC(c2ccc(F)cc2)c2ccc(F)cc2)CC1 [Lidoflazine] + CCCCNC(=O)OCC#CI [3-iodo-2-propynyl butylcarbamate (IPBC)] | 10.3 ± 1.1 | 78.6 ± 7.7
15 | CN1CCN(CCCN2c3ccccc3Sc3ccc(Cl)cc32)CC1 [Prochlorperazine dimaleate] + CCCCNC(=O)OCC#CI [3-iodo-2-propynyl butylcarbamate (IPBC)] | 3.18 | 2.73 ± 0.21
16 | CO/N=C1\CN(c2nc3c(cc2F)c(=O)c(C(=O)O)cn3C2CC2)CC1CN (configuration not stated) [Gemifloxacin mesylate] + CCCCNC(=O)OCC#CI [3-iodo-2-propynyl butylcarbamate (IPBC)] | 103 ± 17 | 104 ± 11
17 | CN1CCC[C@@H]1CCO[C@](C)(c1ccccc1)c1ccc(Cl)cc1 [Clemastine fumarate] + CCCCNC(=O)OCC#CI [3-iodo-2-propynyl butylcarbamate (IPBC)] | 53.2 ± 1.8 | 92.4 ± 0.94
18 | CSc1ccc2c(c1)N(CCC1CCCCN1C)c1ccccc1S2 (configuration not stated) [Thioridazine hydrochloride] + CCCCNC(=O)OCC#CI [3-iodo-2-propynyl butylcarbamate (IPBC)] | 3.81 ± 0.64 | 2.94 ± 0.21
19 | OCCN1CCN(CCCN2c3ccccc3Sc3ccc(Cl)cc32)CC1 [Perphenazine] + CCCCNC(=O)OCC#CI [3-iodo-2-propynyl butylcarbamate (IPBC)] | 4.29 ± 0.48 | 2.94 ± 0.42
20 | COc1ccccc1OCC(O)CN1CCN(CC(=O)Nc2c(C)cccc2C)CC1 (configuration not stated) [Ranolazine] + CCCCNC(=O)OCC#CI [3-iodo-2-propynyl butylcarbamate (IPBC)] | 89.7 ± 2.4 | 94.2 ± 2.7
21 | CC(C)(C)NC[C@H](O)COc1ccccc1C1CCCC1 [Penbutolol sulfate] + CCCCNC(=O)OCC#CI [3-iodo-2-propynyl butylcarbamate (IPBC)] | 74.8 ± 6.2 | 91.56 ± 0.73
22 | CN1CCCCC1CCN1c2ccccc2Sc2ccc([S+](C)[O-])cc21 (configuration not stated) [Mesoridazine besylate] + CCCCNC(=O)OCC#CI [3-iodo-2-propynyl butylcarbamate (IPBC)] | 72.6 ± 2.4 | 89.25 ± 0.52
23 | CCCCCNC(=N)N/N=C/c1c[nH]c2ccc(OC)cc12 [Tegaserod maleate] + CCCCNC(=O)OCC#CI [3-iodo-2-propynyl butylcarbamate (IPBC)] | 5.4 | 5.24 ± 0.21
24 | CN1CCN(CCCN2c3ccccc3Sc3ccc(S(=O)(=O)N(C)C)cc32)CC1 [Thioproperazine dimesylate] + CCCCNC(=O)OCC#CI [3-iodo-2-propynyl butylcarbamate (IPBC)] | 37.8 ± 0.95 | 97.1 ± 5
25 | COc1ccc2c(c1)N(C[C@H](C)CN(C)C)c1ccccc1S2 [Methotrimeprazine maleat salt] + CCCCNC(=O)OCC#CI [3-iodo-2-propynyl butylcarbamate (IPBC)] | 76.4 ± 1.4 | 92.61 ± 0.32
26 | CN(C)CCCN1c2ccccc2Sc2ccc(Cl)cc21 [Chlorpromazine hydrochloride] + CCCCNC(=O)OCC#CI [3-iodo-2-propynyl butylcarbamate (IPBC)] | 52.4 ± 4.1 | 87.2 ± 2.2
